What was measured:
[1] = target: Mitogen-activated protein kinase kinase kinase kinase 4 (Homo sapiens) (UniProt O95819); conditions: at 1 µM;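 further: reported figure is an averaged inhibition value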
[2] = target: Dual specificity mitogen-activated protein kinase kinase 1 (Homo sapiens) (UniProt Q02750); conditions: at 0.1 µM
[3] = target: Dual specificity mitogen-activated protein kinase kinase 1 (Homo sapiens) (UniProt Q02750); conditions: at 1 µM
[4] = target: Misshapen-like kinase 1 (Homo sapiens) (UniProt Q8N4C8); conditions: at 0.1 µM
Misshapen-like kinase 1 (Homo sapiens), sequence (Q8N4C8 whole entry, looked up): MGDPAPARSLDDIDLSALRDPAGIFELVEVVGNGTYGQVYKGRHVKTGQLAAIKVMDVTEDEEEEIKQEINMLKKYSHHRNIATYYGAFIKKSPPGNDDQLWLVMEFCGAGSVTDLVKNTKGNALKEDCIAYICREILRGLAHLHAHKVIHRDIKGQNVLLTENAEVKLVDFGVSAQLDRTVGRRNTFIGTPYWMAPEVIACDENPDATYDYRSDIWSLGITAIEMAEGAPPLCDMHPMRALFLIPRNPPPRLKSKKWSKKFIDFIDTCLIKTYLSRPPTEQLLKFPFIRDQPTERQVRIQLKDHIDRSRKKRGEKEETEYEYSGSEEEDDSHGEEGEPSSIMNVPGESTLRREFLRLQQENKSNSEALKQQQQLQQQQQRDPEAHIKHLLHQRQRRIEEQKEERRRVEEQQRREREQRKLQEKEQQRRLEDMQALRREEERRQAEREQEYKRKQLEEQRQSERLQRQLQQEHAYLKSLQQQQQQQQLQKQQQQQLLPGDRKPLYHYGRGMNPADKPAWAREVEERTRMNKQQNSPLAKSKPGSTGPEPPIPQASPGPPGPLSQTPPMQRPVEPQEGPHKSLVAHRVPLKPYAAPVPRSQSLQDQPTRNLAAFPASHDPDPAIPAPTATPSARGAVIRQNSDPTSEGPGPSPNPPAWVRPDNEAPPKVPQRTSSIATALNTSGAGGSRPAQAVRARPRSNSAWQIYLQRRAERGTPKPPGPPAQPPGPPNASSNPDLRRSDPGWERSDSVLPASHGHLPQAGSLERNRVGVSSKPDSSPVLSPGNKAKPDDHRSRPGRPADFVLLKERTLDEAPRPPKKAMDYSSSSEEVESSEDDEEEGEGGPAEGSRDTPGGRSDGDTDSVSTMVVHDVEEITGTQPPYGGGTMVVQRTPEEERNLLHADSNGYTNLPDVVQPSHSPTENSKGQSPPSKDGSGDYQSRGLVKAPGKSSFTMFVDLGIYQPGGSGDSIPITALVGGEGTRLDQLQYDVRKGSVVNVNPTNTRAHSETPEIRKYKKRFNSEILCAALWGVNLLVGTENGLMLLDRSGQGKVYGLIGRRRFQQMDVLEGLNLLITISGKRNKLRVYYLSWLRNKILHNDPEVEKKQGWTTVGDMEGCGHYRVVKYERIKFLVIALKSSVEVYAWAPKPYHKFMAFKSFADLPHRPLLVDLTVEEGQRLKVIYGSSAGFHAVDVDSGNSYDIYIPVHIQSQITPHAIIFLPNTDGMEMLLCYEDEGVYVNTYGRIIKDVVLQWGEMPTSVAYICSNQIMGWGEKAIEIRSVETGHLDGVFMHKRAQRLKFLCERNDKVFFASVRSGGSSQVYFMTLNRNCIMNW

[5] = target: Misshapen-like kinase 1 (Homo sapiens) (UniProt Q8N4C8); conditions: at 1 µM
[6] = target: T1, Serine/threonine-protein kinase 4 (Homo sapiens) (UniProt Q13043); conditions: at 0.1 µM
T1 sequence (whole entry): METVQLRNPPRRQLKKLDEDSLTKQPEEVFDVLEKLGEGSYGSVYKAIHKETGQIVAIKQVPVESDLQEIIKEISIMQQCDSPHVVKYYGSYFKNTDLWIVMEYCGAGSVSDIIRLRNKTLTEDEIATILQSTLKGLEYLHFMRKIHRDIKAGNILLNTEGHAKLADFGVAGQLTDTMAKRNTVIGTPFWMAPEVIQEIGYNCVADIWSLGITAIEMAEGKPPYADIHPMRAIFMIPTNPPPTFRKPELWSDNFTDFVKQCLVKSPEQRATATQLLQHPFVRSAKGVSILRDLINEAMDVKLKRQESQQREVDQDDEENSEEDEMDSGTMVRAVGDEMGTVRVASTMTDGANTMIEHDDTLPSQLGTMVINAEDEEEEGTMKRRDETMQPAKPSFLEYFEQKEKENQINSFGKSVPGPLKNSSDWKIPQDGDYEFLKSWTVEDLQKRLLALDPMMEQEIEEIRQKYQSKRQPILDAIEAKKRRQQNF

[7] = target: T1, Serine/threonine-protein kinase 4 (Homo sapiens); conditions: at 1 µM
[8] = target: T2, Serine/threonine-protein kinase 3 (Homo sapiens) (UniProt Q13188); conditions: at 0.1 µM
T2 sequence (whole entry): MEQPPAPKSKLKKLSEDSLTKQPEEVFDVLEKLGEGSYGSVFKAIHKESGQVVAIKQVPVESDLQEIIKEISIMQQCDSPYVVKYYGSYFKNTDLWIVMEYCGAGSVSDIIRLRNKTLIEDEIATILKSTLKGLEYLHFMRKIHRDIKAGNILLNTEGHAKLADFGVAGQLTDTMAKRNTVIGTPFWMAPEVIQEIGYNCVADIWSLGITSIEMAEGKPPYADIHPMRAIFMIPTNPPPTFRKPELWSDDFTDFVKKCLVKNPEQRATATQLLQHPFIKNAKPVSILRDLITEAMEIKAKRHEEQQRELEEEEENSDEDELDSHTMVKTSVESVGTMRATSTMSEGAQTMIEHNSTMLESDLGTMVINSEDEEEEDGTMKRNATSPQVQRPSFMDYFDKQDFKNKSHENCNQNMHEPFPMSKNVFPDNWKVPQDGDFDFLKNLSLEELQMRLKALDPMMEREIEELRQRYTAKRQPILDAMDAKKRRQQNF

[9] = target: T2, Serine/threonine-protein kinase 3 (Homo sapiens); conditions: at 1 µM
[10] = target: Serine/threonine-protein kinase 26 (Homo sapiens) (UniProt Q9P289); conditions: at 0.1 µM
Serine/threonine-protein kinase 26 (Homo sapiens), sequence (Q9P289 2-416 limits assumed): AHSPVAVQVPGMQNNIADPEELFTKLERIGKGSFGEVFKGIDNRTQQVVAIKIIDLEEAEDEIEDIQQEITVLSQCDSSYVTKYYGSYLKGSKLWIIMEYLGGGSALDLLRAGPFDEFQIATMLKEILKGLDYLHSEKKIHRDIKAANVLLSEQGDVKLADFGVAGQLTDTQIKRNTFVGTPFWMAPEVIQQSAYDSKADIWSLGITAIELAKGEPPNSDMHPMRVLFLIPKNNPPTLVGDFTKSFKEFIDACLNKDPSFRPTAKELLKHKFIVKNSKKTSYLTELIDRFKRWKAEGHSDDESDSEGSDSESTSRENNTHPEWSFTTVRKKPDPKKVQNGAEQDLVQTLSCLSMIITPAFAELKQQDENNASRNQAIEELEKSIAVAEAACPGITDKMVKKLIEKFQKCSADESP

Mitogen-activated protein kinase kinase kinase kinase 4 (Homo sapiens), sequence (O95819 2-1239 limits assumed): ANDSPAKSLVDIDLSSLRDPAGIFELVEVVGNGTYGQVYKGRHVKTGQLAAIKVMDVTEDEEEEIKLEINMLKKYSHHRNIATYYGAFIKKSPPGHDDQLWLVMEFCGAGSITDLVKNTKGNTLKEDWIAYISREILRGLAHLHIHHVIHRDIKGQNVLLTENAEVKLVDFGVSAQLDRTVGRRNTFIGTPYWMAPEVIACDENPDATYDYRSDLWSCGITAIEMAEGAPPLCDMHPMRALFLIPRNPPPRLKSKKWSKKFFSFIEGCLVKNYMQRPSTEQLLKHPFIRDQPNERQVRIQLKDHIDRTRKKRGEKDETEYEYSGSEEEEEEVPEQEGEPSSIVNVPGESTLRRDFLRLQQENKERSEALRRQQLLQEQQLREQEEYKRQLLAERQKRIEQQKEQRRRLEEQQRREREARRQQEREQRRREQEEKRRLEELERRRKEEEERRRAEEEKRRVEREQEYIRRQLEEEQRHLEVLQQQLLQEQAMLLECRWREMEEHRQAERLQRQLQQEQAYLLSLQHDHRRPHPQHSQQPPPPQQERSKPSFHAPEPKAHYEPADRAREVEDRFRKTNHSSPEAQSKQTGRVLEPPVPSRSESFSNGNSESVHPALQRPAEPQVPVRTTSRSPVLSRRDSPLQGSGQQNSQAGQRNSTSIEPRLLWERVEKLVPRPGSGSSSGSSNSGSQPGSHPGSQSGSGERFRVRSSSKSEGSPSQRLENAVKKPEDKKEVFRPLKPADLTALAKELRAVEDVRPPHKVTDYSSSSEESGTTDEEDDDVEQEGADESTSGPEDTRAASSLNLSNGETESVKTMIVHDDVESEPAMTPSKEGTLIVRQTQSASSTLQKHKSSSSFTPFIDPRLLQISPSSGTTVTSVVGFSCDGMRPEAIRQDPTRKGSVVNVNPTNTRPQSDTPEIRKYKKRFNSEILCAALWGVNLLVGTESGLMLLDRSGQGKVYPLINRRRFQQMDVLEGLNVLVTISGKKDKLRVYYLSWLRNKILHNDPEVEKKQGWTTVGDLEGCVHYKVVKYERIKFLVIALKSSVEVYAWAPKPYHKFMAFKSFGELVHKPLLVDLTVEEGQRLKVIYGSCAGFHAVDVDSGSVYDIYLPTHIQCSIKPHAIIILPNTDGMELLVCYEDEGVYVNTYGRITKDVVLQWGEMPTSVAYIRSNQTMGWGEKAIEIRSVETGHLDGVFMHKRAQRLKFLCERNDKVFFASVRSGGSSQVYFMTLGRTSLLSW
Dual specificity mitogen-activated protein kinase kinase 1 (Homo sapiens), sequence (Q02750 whole entry): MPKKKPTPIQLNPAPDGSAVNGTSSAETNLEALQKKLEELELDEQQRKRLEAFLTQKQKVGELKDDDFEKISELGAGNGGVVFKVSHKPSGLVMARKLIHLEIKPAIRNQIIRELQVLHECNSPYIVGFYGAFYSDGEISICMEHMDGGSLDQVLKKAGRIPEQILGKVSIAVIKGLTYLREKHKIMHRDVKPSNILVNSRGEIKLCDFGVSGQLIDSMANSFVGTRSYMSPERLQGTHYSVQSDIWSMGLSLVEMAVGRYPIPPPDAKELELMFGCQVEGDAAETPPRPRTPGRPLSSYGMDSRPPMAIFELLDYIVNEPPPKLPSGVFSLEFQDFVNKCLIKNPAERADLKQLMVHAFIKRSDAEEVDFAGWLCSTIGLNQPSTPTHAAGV

SMILES	inhibition [1] [%]	inhibition [2] [%]	inhibition [3] [%]	inhibition [4] [%]	inhibition [5] [%]	inhibition [6] [%]	inhibition [7] [%]	inhibition [8] [%]	inhibition [9] [%]	inhibition [10] [%]
COc1cc2ncn(-c3cc(OCc4ccccc4S(C)(=O)=O)c(C#N)s3)c2cc1OC	90.5	3.78	7.23	43.7	83.5	22.3	66.4	17.3	51.5	-1.33
COC(=O)c1cncc(/C=C/c2c(C)cc(O)cc2C)c1	18.8	4.72	4.21	5.24	14.9	7.04	9.84	7.02	9.92	-1.08
FC(F)(F)c1ccc(-c2nn3ncccc3c2-c2ccnc(Nc3ccc4c(c3)OCCO4)n2)cc1	12	1.64	-1.13	2.9	11.5	3.87	7.46	4.21	8.12	6.19
C[C@@H](Oc1cc(-n2cnc3ccc(OCC4CCN(C)CC4)cc32)sc1C(N)=O)c1ccccc1C(F)(F)F	1.19	-0.27	0.01	0.08	0.43	29.1	74.7	11.4	56.7	
COc1cccc(-n2nc(C)c3c(N/N=C(\C)c4ccncc4)ncnc32)c1	4.83	-0.14	-0.11	1.43	6.12	1.29	1.63	1.78	3.56	-0.95
O=S(=O)(CCOCc1ccc(-c2ccc3ncnc(Nc4ccc(OCc5cccc(F)c5)c(Cl)c4)c3c2)o1)c1ccccc1	7	2.11	3.33	3.54	5.66	4.3	7.99	0.99	5.7	-0.04
Nc1ccc(C#Cc2cncnc2Nc2ccc(OCc3cccc(F)c3)c(Cl)c2)cc1	0.49	2.6	3.23	3.73	1.66	2.07	2.02	3.2	4.05	-0.87
COc1cccc(-n2ncc3c(N/N=C/c4ccc(S(C)(=O)=O)cc4)ncnc32)c1	59.4	1.79	1.58	13.4	50.3	1.66	4.3	0.59	2.91	1.71
COc1cc(/C=N/Nc2ncnc3c2cnn3C(C)C)ccc1O	21.4	2.16	1.21	6.6	19.1	1.8	7.78	1.29	8.02	0.35
NS(=O)(=O)c1cccc(-c2cc3ccncc3cc2OCc2ccccc2)c1	11.1	5.91	5.86	7.3	13.4	8	11.9	7.94	11	-2.99
ON=C1CCc2cc(-c3nc(C4CCNCC4)[nH]c3-c3ccncc3)ccc21	21.5	0.2	2.1	4.01	18.4	2.4	3.87	1.63	2.8	0.5
CCOc1nccc2c1nc(-c1nonc1N)n2CC	14.3	3.44	3.14	5.33	13.8	12.1	22.7	11.4	21.8	0.4
N#Cc1cccc(Nc2nccc(-c3cnn4ncccc34)n2)c1	64.3	19.5	63	16.6	53.4	8.96	27.6	7.72	24.4	-0.39
NS(=O)(=O)c1ccc(Nc2cc(-c3cccc(O)c3)n[nH]2)cc1	17.6	7.97	5.67	8	18.6	9.01	16.1	8.2	13.4	-1.36
CN(c1ccc(NC(=O)Nc2ccc(OC(F)(F)F)cc2)cc1)c1ccnc(Nc2cccc(S(N)(=O)=O)c2)n1	85.1	3.84	13.7	24.3	80.3	2.75	9.45	4.46	6.49	-1.04
Cc1ccc2c(-c3ccnc(Nc4cccc(C(F)(F)F)c4)n3)c(-c3ccccc3)nn2n1	46.8	5.35	7.59	8.79	38.2	3.51	7.31	5.68	6.69	0.2
[O-][S+]1CCN(Cc2ccc(-c3ccc4ncnc(Nc5ccc(OCc6ccccc6)c(Cl)c5)c4c3)o2)CC1	3.32	2.1	3.29	-0.23	1.36	0.8	1.83	-0.27	0.41	-0.67

Source: ChEMBL document CHEMBL1961873, “Compounds: GSK PKIS; Assays: Nanosyn kinase panel” (2012)
